Rows were chosen to be rich in hits. Some 6.7% of all compounds tested hit in one or more screens of this group.
T cruzi growth-1 = T. cruzi intracellular proliferation inhibitors, primary screen, cell-based, beta-gal Tulahuen parasites, NIH3T3 host, luminescence | T. cruzi beta-gal in NIH3T3, GalScreen luminescence, 90 h | inhibition, % at 8.34 µM | 5.9% of 77,000 active;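 active = mean inhibition above about 93%, with at least 55% of replicates each passing it, limit read from the data, passing the limit was not always enough; inconclusive = only one of those two conditions holds; inactive = neither condition holds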
Pf Dd2 inh = P. falciparum Dd2 growth inhibitors, primary screen, SYBR Green fluorescence, single dose replicates | activity change, % at 10 µM | 72 h; active compounds read low | 2.3% of 94,000 active; in the data active = activity change below about -80%; inconclusive = no clear call, values can overlap the other calls
C diff growth = C. difficile growth inhibitors, primary screen, HTS. AID 1259249, 2017. growth activity, negative = inhibition, % at 16 µg/mL (by protocol). 0.25% of 86,000 active. Clostridium difficile clinical isolate growth, OD600, 24 h; active compounds read low;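 active = mean growth activity at or below -80% and every replicate also at or below -80%; inconclusive = mean at or below -80% but some replicate above -80%; inactive = mean growth activity above -80%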
T cruzi growth-2 = T. cruzi intracellular proliferation inhibitors, confirmation, cell-based, NIH3T3 host, beta-gal parasite, luminescence, cherry-pick | shares compounds with T cruzi growth-1 | T. cruzi beta-gal in NIH3T3, GalScreen luminescence, 90 h | inhibition, % at 8.35 µM | 72% of 5,600 active | AID 651739, 2012;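 active = mean replicate inhibition above about 95% and at least 55% of replicates individually reaching it, limit read from the data; inconclusive = only one of the two criteria is met; inactive = neither criterion is met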
T cruzi growth-3 = inhibitors of intracellular T. cruzi replication, confirmation, NIH3T3 host cells, beta-gal parasites, cherry-pick, set 2. shares compounds with T cruzi growth-1. T. cruzi beta-gal in NIH3T3, GalScreen luminescence, 90 h. AID 651740, 2012. 21% of 5,600 active. inhibition, % at 2.09 µM;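 active = mean inhibition above about 95%, with at least 55% of replicates also reaching it, limit read from the data; inconclusive = meets just one of the two conditions; inactive = meets neither condition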
3T3 cytotox = cytotoxicity in mouse NIH/3T3 fibroblasts, confirmation, cytotoxicity control for T. cruzi proliferation inhibitor project, cell-based, cherry-pick, single point; shares compounds with T cruzi growth-1; NIH/3T3 viability, CellTiter-Glo ATP luminescence, 90 h; cytotoxicity (signal decrease), % at 8.35 µM; 14% of 5,600 active; AID 651742, 2012;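 active = mean signal decrease across replicates above about 35% based on untreated-well scatter, with enough replicates individually passing, limit read from the data; inconclusive = no rule stated though some were filed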
NIH3T3 tox 2 = NIH/3T3 fibroblast cytotoxicity, confirmation, cytotoxicity control, cell-based, cherry-pick, single point, set 2. shares compounds with T cruzi growth-1. NIH/3T3 viability, CellTiter-Glo ATP luminescence, 90 h. inhibition, % at 24.9 µM. 56% of 5,600 active. AID 651744, 2012;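 active = mean loss of cell viability signal at or above a set limit, and enough replicates individually reaching it; inconclusive = meets only the mean limit or only the replicate share; inactive = meets neither condition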
Of the large screens only hits and unclear results are named; the others gave an inactive call (follow-up assays come after a bar, where shown).

C[C@H]1CN([C@@H](C)CO)C(=O)c2cccc(NC(=O)Nc3ccccc3)c2O[C@@H]1CN(C)CC1CCCCC1	none
C[C@@H]1CN([C@H](C)CO)C(=O)c2cccc(NC(=O)c3nc4ccccc4s3)c2O[C@@H]1CN(C)Cc1ccc(-c2ccccc2)cc1	T cruzi growth-1 111 | T cruzi growth-2 107 | T cruzi growth-3 inactive | 3T3 cytotox inactive | NIH3T3 tox 2 inactive
COc1ccc(C#Cc2ccc3c(c2)[C@@H]2[C@@H](CCN2C(C)=O)[C@@H](CO)N3)cc1	none
C[C@@H]1CCCCO[C@@H](CN(C)S(=O)(=O)c2ccc(F)cc2)[C@@H](C)CN([C@H](C)CO)C(=O)c2cc(NC(=O)Nc3ccc4c(c3)OCO4)ccc2O1	none
COc1ccc(S(=O)(=O)N(C)C[C@@H]2OCCCC[C@H](C)Oc3ccc(NC(=O)Nc4ccccc4)cc3C(=O)N([C@H](C)CO)C[C@@H]2C)cc1	T cruzi growth-1 110 | T cruzi growth-2 106 | T cruzi growth-3 inactive | 3T3 cytotox inactive | NIH3T3 tox 2 inactive
CN1[C@H](C(=O)Nc2ccccc2)[C@@H](CO)[C@@H]2Cn3c(ccc(-c4ccccc4)c3=O)[C@@H]21	T cruzi growth-1 100 | T cruzi growth-2 inactive | T cruzi growth-3 inactive | 3T3 cytotox inactive | NIH3T3 tox 2 inconclusive
C[C@H]1CN([C@@H](C)CO)S(=O)(=O)c2ccc(C#CCN(C)C)cc2O[C@H]1CN(C)Cc1ccccc1	T cruzi growth-1 inconclusive | T cruzi growth-2 105.4 | T cruzi growth-3 inactive | 3T3 cytotox inactive | NIH3T3 tox 2 39.4
COc1cccc(CNC(=O)C[C@@H]2CC[C@@H]3[C@@H](COc4ccc(NC(C)=O)cc4C(=O)N3C)O2)c1	none
N#C[C@H]1[C@@H](c2ccc(C#Cc3cccc(F)c3)cc2)[C@@H](CO)N1C(=O)C1CCOCC1	none
O=C(Nc1cc(F)ccc1F)N[C@@H]1CC[C@@H](CCNC(=O)c2cnccn2)O[C@@H]1CO	none (no result: C diff growth)
N#Cc1ccc(-c2ccc3c(c2)[C@H]2[C@H](CCN2C(=O)c2ccccc2F)[C@H](CO)N3)cc1	none
C[C@@H]1CN([C@@H](C)CO)C(=O)Cc2cc(NC(=O)Cc3cn(C)c4ccccc34)ccc2O[C@@H]1CN(C)Cc1ccccc1	none
Cc1ccc(S(=O)(=O)N(C)C[C@@H]2Oc3c(NC(=O)Nc4cccc5ccccc45)cccc3C(=O)N([C@@H](C)CO)C[C@H]2C)cc1	T cruzi growth-1 110 | T cruzi growth-2 inactive | T cruzi growth-3 inactive | 3T3 cytotox inactive | NIH3T3 tox 2 inactive
C[C@H]1CN([C@@H](C)CO)S(=O)(=O)c2ccc(-c3ccncc3)cc2O[C@@H]1CN(C)Cc1ccccc1	none
C[C@@H]1CCCCO[C@@H](CN(C)Cc2ccccc2)[C@H](C)CN([C@H](C)CO)C(=O)c2cc(NC(=O)NC3CCCCC3)ccc2O1	T cruzi growth-1 inconclusive | T cruzi growth-2 107 | T cruzi growth-3 inactive | 3T3 cytotox inactive | NIH3T3 tox 2 100
C[C@H]1CCCCO[C@@H](CN(C)C(=O)Nc2ccc(F)cc2)[C@@H](C)CN([C@@H](C)CO)C(=O)c2cc(NC(=O)Nc3ccc(C(F)(F)F)cc3)ccc2O1	T cruzi growth-1 102 | T cruzi growth-2 102 | T cruzi growth-3 111 | 3T3 cytotox inactive | NIH3T3 tox 2 inactive
C[C@@H](NC(=O)C[C@H]1CC[C@H](NC(=O)c2cccnc2)[C@H](CO)O1)c1ccccc1	none (no result: C diff growth)
C[C@H](CO)N1C[C@H](C)[C@@H](CN(C)Cc2ccc(C(=O)Nc3ccccc3N)cc2)Oc2c(NC(=O)C3CCOCC3)cccc2C1=O	T cruzi growth-1 99 | T cruzi growth-2 102 | T cruzi growth-3 inactive | 3T3 cytotox inactive | NIH3T3 tox 2 inactive
C[C@@H]1CN([C@H](C)CO)S(=O)(=O)c2ccc(C#CC3CC3)cc2O[C@@H]1CN(C)CC1CCOCC1	none
CC(=O)N(C)C[C@@H]1Oc2cc(-c3cccc(C#N)c3)ccc2S(=O)(=O)N([C@H](C)CO)C[C@@H]1C	none
COc1ccccc1C#Cc1ccc2c(c1)[C@@H]1[C@@H](CCN1C(=O)CN1CCOCC1)[C@H](CO)N2	none (no result: T cruzi growth-1)
C[C@@H]1CN([C@@H](C)CO)C(=O)c2cc(NS(=O)(=O)c3ccc(F)cc3)ccc2O[C@@H]1CN(C)C	none
O=C(C1CCOCC1)N1CC[C@H]2[C@H](CO)Nc3ccc(-c4ccc(F)cc4)cc3[C@H]21	T cruzi growth-1 101 | T cruzi growth-2 104 | T cruzi growth-3 inactive | 3T3 cytotox inactive | NIH3T3 tox 2 inactive
CC(=O)N1[C@H](C(=O)NC2CCC2)[C@@H](CO)[C@@H]2Cn3c(ccc(-c4ccccc4)c3=O)[C@@H]21	none
COc1ccc(S(=O)(=O)N(C)C[C@@H]2OCCCC[C@@H](C)Oc3ccc(NC(=O)Nc4ccc5c(c4)OCO5)cc3C(=O)N([C@@H](C)CO)C[C@H]2C)cc1	T cruzi growth-1 inconclusive, Pf Dd2 inh -81.8 | T cruzi growth-2 107.2 | T cruzi growth-3 inactive | 3T3 cytotox inactive | NIH3T3 tox 2 inactive
COc1ccc(NC(=O)Nc2ccc3c(c2)C(=O)N([C@@H](C)CO)C[C@@H](C)[C@@H](CN(C)S(=O)(=O)c2ccc(Cl)cc2)OCCCC[C@@H](C)O3)cc1	T cruzi growth-1 121 | T cruzi growth-2 105 | T cruzi growth-3 inactive | 3T3 cytotox inactive | NIH3T3 tox 2 inactive
C[C@@H]1CN([C@@H](C)CO)C(=O)c2cccc(N(C)C)c2O[C@H]1CN(C)Cc1ccc(C(F)(F)F)cc1	none
COCCNC(=O)c1cc2c(c(-c3cccc(C4=CCCCC4)c3)n1)[C@H](CCO)N([S@@](=O)C(C)(C)C)C2	none (no result: T cruzi growth-1)
CC(C)CC#Cc1ccc2c(c1)O[C@@H](CN(C)C(=O)Cc1ccncc1)[C@H](C)CN([C@H](C)CO)S2(=O)=O	none
C[C@H]1CN([C@@H](C)CO)S(=O)(=O)c2ccc(-c3cncnc3)cc2O[C@@H]1CN(C)Cc1cncnc1	none
COc1ccc(S(=O)(=O)N(C)C[C@H]2Oc3ccc(NS(=O)(=O)c4ccc(F)cc4)cc3C(=O)N([C@@H](C)CO)C[C@@H]2C)cc1	none
CCCNC(=O)N1CC2(CCN(C(=O)c3cnccn3)CC2)c2c([nH]c3cc(OC)ccc23)[C@@H]1CO	none (no result: T cruzi growth-1)

Assay outcomes: PubChem, Broad Institute
